Screening results as filed in PubChem.
hNpr1 antagonist = antagonists of human natriuretic peptide receptor Npr1. P16066. HEK293 hNpr1 GloSensor cGMP, ANP-stimulated luminescence. Potency, µM (highest dose often 46.3 µM), most hits filed as inhibitors. 76,000 compounds, 1.6% hits. AID 1347048; calls by dose curve; note: nearly all actives have a fitted effect of over 60% in size
Target sequence (P16066 whole entry, looked up): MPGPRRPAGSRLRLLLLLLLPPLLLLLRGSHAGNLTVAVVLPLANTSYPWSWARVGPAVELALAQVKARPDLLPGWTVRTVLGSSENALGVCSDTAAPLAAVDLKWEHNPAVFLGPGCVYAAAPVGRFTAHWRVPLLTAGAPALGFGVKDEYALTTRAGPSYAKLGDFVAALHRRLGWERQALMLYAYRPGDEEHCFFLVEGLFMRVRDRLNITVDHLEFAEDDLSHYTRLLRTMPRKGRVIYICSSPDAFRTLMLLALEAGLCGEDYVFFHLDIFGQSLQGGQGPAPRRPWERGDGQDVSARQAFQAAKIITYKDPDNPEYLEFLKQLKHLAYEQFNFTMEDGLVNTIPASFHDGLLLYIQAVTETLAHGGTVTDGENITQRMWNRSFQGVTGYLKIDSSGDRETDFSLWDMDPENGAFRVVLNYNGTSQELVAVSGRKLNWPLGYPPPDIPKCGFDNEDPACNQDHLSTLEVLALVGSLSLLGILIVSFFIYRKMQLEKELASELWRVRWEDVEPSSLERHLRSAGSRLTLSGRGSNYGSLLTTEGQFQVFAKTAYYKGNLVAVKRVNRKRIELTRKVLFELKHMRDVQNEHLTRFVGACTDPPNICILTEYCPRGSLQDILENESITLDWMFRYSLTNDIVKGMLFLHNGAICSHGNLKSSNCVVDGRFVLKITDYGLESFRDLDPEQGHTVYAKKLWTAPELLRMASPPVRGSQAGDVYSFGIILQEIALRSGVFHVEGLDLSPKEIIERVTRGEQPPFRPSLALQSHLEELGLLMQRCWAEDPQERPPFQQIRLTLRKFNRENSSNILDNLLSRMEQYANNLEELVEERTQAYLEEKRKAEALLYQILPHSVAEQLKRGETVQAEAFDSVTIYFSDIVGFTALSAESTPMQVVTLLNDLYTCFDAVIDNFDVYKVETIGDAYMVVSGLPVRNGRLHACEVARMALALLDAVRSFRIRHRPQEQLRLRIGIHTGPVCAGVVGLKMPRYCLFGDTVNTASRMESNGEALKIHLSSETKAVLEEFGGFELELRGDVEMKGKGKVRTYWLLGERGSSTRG
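Compound pre-incubated 30 min at room temperature on GloSensor-loaded HEK293 cells stably carrying hNpr1 and the pGS-40F cGMP biosensor. Stimulation uses hNppA at 0.1 nM final; luminescence is taken at baseline and 20 min post-agonist.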
3T3 cytotox = kills NIH 3T3 cells | NIH 3T3 viability, CellTiter-Glo ATP luminescence, 48-72 h | Potency, µM (series often up to 96.7 µM), hits mostly inhibitors | 94,000 compounds, 4.3% hits; note: nearly all actives have a fitted effect of over 55% in size
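Mouse fibroblast NIH 3T3 cells, 400 per well, received compound via pintool and were incubated for 48 or 72 hr prior to CellTiter-Glo ATP luminescence measurement.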
HEK cytotox = cytotoxic compounds in HEK 293 cells. HEK 293 viability, ATP luminescence (CellTiter-Glo), 48-72 h. Potency, µM (titrated, usually from 115 µM), usual class: inhibitors. 94,000 compounds, 6.6% hits. AID 1345083; note: nearly all actives have a fitted effect of over 60% in size
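250 HEK 293 cells/well; compound by pintool; incubated 48 or 72 hr at 37 degree Celsius; CellTiter-Glo added, 10 min RT, luminescence imaged.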
SNCA expr inhib = SNCA gene expression inhibition; HEK-293 SNCA-luciferase knock-in, luminescence, 24 h; Potency, µM (top dose mostly 57.2 µM), most hits filed as inhibitors; 140,000 compounds, 0.17% hits; note: nearly all actives have a fitted effect of over 45% in size
FLuc inh-1 = Photinus pyralis luciferase inhibition. P08659. purified P. pyralis luciferase, luminescence, biochemical. Potency, µM (highest dose often 115 µM), actives largely listed as inhibitors. 76,000 compounds, 2.5% hits. AID 1347043; note: nearly all actives have a fitted effect of over 65% in size
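Biochemical qHTS: compound (6-point titration) added to 10uM D-luciferin plus 10uM ATP in Tris acetate pH 7.5 buffer with Mg, Tween-20 and BSA, then purified enzyme at 10nM; light output imaged.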
HEK293 viab = cell viability loss counter-screen | HEK-293-SNCA-luc viability, GF-AFC fluorescence, 24 h | Potency, µM (doses to about 57.1 µM), most hits filed as cytotoxic | 150,000 compounds, 0.12% hits | AID 1671193; note: nearly all actives have a fitted effect of over 30% in size
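Cytotoxicity counterscreen: after 24 h compound treatment of genome-edited SNCA-luciferase HEK-293 cells, live-cell protease substrate GF-AFC read by fluorescence after 30 min; activity scaled between DMSO (0%) and medium-only (-100%), curves Hill-fitted.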
FLuc SDR -ATP = firefly luciferase binding stabilization, ATP absent. 1,300 compounds, 7.8% hits. Potency, µM (doses to about 32.7 µM), usual class: activators. shares compounds with FLuc inh-1. AID 1963318. Purified FLuc-C-HiBiT, Nano-Glo HiBiT luminescence, no ATP; note: nearly all actives have a fitted effect of over 55% in size
FLuc SDR ATP = stabilizes firefly luciferase with ATP present; shares compounds with FLuc inh-1; purified FLuc-C-HiBiT + ATP, HiBiT complementation luminescence; Potency, µM (doses to about 32.7 µM), most hits filed as activators; 1,300 compounds, 8.7% hits;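 note: signal reports ligand binding via conformational change of the enzyme rather than luciferase catalysis; nearly all actives have a fitted effect of over 55% in size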
FLuc inh-2 = blocks firefly luciferase enzymatic activity; shares compounds with FLuc inh-1; purified FLuc-C-HiBiT enzyme, luciferin luminescence; Potency, µM (titrated, usually from 32.7 µM), usual class: inhibitors; 1,300 compounds, 42% hits; AID 1963320; note: nearly all actives have a fitted effect of over 70% in size
Numbers stand for hits; [ ] = dose if it differs, or a comment. Shown are actives, neighbours in structure and some others; about 7.2% of the full set was active somewhere. Unless noted, calls come from the whole dose curve; as a rule, active = well fitted curve in the direction sought with a large enough effect; inconclusive = small, poorly fitted or top-dose-only effect, or another doubt; inactive = no such curve, though single readings can be large; an effect the other way counts as inactive or inconclusive.

How did Cc1cc(C)c(CNC(=O)c2nc(-c3cccc(O)c3)cc3c2ccn3C(C)C)c(=O)[nH]1 do in these assays?
hNpr1 antagonist: inactive; 3T3 cytotox: inconclusive; HEK cytotox: inconclusive; SNCA expr inhib: inconclusive; FLuc inh-1: inactive; HEK293 viab: inconclusive

How did O=C(c1ccn[nH]1)N1CCC(c2nc(CCOc3ccc(F)cc3)no2)C1 (configuration not stated) do in these assays?
hNpr1 antagonist: inactive; 3T3 cytotox: inactive; HEK cytotox: inactive; SNCA expr inhib: inactive; FLuc inh-1: inactive; HEK293 viab: inactive[12.5 µM]

What do the screens show for `O=C1CCNc2ccccc2CN1C1CC1`?
3T3 cytotox: inconclusive; HEK cytotox: inactive

What do the screens show for `COc1ncccc1-c1nccc2c(=O)cc(N(C)C3CCOCC3)oc12`?
hNpr1 antagonist: inactive; 3T3 cytotox: inconclusive; HEK cytotox: inactive; SNCA expr inhib: inactive; FLuc inh-1: inactive; HEK293 viab: inactive

What do the screens show for `COCC1CN(C2CCC2)CC12CCN(C(=O)CCC1CCCC1)CC2` (configuration not stated)?
hNpr1 antagonist: inactive; 3T3 cytotox: inconclusive; HEK cytotox: inconclusive; SNCA expr inhib: inactive; FLuc inh-1: inactive; HEK293 viab: inactive

Results for Brc1ccccc1-c1nc(-c2ccccc2)no1 ?
FLuc SDR -ATP: inactive; FLuc SDR ATP: inconclusive; FLuc inh-2: 3.5µM

Results for COc1cccc(NC(=O)CCC2CCN(C(=O)c3cc4ccccc4cn3)CC2)c1 ?
hNpr1 antagonist: inactive; 3T3 cytotox: inconclusive; HEK cytotox: inactive; SNCA expr inhib: inactive; FLuc inh-1: inactive; HEK293 viab: inactive

What do the screens show for `O=C(Cc1ccccc1C(F)(F)F)N1CCC2(CC1)[C@H](O)C[C@@H]2O`?
hNpr1 antagonist: inactive; 3T3 cytotox: inactive; HEK cytotox: inactive; SNCA expr inhib: inactive; FLuc inh-1: inactive; HEK293 viab: inactive

How did O=C(NCCc1ccccc1Cl)c1ccc2c(c1)nc1n2CCOC1 do in these assays?
SNCA expr inhib: inactive; HEK293 viab: inactive; FLuc SDR -ATP: inconclusive; FLuc SDR ATP: inconclusive; FLuc inh-2: 7µM

How did O=C(Nc1cccc(-c2ccc(N3CCCC3)nn2)c1)c1c(F)cccc1F do in these assays?
hNpr1 antagonist: inactive; 3T3 cytotox: inconclusive; HEK cytotox: 39.8µM; SNCA expr inhib: inactive; FLuc inh-1: 7.08µM; HEK293 viab: inactive; FLuc SDR -ATP: inconclusive; FLuc SDR ATP: inconclusive; FLuc inh-2: 8.81µM

How did O=C(NCc1ccccc1)N1CCOC(CN(CC2CC2)C(=O)c2cccc(F)c2)C1 (configuration not stated) do in these assays?
hNpr1 antagonist: inactive; 3T3 cytotox: inactive; HEK cytotox: inconclusive; SNCA expr inhib: inactive; FLuc inh-1: inactive; HEK293 viab: inactive

How did Cn1ncc2c(C(=O)Nc3ccc(F)cc3)cc(-c3ccc(C(F)(F)F)cc3)nc21 do in these assays?
3T3 cytotox: inactive; HEK cytotox: inactive

What do the screens show for `COc1ccc(-c2cc3c(=O)n(CCNC(=O)c4ccco4)ccn3n2)cc1`?
hNpr1 antagonist: inactive; 3T3 cytotox: inconclusive; HEK cytotox: inconclusive; SNCA expr inhib: inactive; FLuc inh-1: 7.9µM; HEK293 viab: inactive; FLuc SDR -ATP: inconclusive; FLuc SDR ATP: inconclusive; FLuc inh-2: 9.9µM

Results for O=C([C@H]1C[C@H](Oc2cccnc2)CN1S(=O)(=O)c1ccc(F)cc1)N1CCOCC1 ?
hNpr1 antagonist: inactive; 3T3 cytotox: inactive; HEK cytotox: inactive; SNCA expr inhib: inactive; FLuc inh-1: inactive; HEK293 viab: inactive

What do the screens show for `COc1ccc(CN2CCC(CO)(CN3CCCC3)CC2)cc1OC`?
hNpr1 antagonist: inactive; 3T3 cytotox: inconclusive; HEK cytotox: inactive; SNCA expr inhib: inactive; FLuc inh-1: inactive; HEK293 viab: inactive

Results for O=C(c1ccc(C(F)(F)F)cc1)N1CCC2(C1)C(=NC1CCCC1)NC(=O)N2c1cc(F)cc(F)c1 (configuration not stated) ?
3T3 cytotox: inactive; HEK cytotox: inactive; SNCA expr inhib: inactive; HEK293 viab: inactive

What do the screens show for `Cc1cc(C)cc(-c2ccc(CN3CCCC(NC(=O)C(C)C)C3)cc2)c1` (configuration not stated)?
3T3 cytotox: inactive; HEK cytotox: inactive; SNCA expr inhib: inactive; HEK293 viab: inactive

What do the screens show for `Cc1ccc(-c2cc3c(=O)n(CCNC(=O)c4ccco4)ccn3n2)c(C)c1`?
hNpr1 antagonist: inactive; 3T3 cytotox: inconclusive; HEK cytotox: inconclusive; SNCA expr inhib: inactive; FLuc inh-1: 8.91µM; HEK293 viab: inactive; FLuc SDR -ATP: inactive; FLuc SDR ATP: inactive; FLuc inh-2: inconclusive

What do the screens show for `CSc1cccc(NC(=O)c2ccc3c(c2)N(C)C2CCCN2C3=O)c1` (configuration not stated)?
hNpr1 antagonist: inactive; 3T3 cytotox: inactive; HEK cytotox: inconclusive; SNCA expr inhib: inactive; FLuc inh-1: 14.1µM; HEK293 viab: inactive[12.5 µM]; FLuc SDR -ATP: inactive; FLuc SDR ATP: inconclusive; FLuc inh-2: inconclusive

Results for O=C(CSc1nccn1Cc1ccco1)Nc1ccc(OC(F)(F)F)cc1 ?
SNCA expr inhib: inactive; HEK293 viab: inactive; FLuc SDR -ATP: inactive; FLuc SDR ATP: inactive; FLuc inh-2: inconclusive

What do the screens show for `CN1CC(C(=O)N2CCC(Cc3ccccc3)CC2)NC1=O` (configuration not stated)?
3T3 cytotox: inactive; HEK cytotox: inactive; SNCA expr inhib: inactive; HEK293 viab: inactive[12.5 µM]

Results for COc1ccc(Nc2nc(-c3ccccc3F)no2)cc1OC ?
hNpr1 antagonist: inconclusive; 3T3 cytotox: inconclusive; HEK cytotox: inconclusive; SNCA expr inhib: inactive; FLuc inh-1: 2.2µM; HEK293 viab: inactive; FLuc SDR -ATP: inactive; FLuc SDR ATP: inconclusive; FLuc inh-2: 3.5µM

How did Cn1cccc1CN1CCC2(CC1)CC(=O)c1ccccc1O2 do in these assays?
hNpr1 antagonist: inactive; 3T3 cytotox: inconclusive; HEK cytotox: inconclusive; SNCA expr inhib: inactive; FLuc inh-1: inconclusive; HEK293 viab: inactive

What do the screens show for `O=C(O)c1cccc(-c2noc(-c3ccccc3F)n2)c1`?
SNCA expr inhib: inactive; HEK293 viab: inactive; FLuc SDR -ATP: 11µM; FLuc SDR ATP: 0.005µM; FLuc inh-2: 0.0062µM
